Assay outcomes: PubChem BioAssay, National Center for Advancing Translational Sciences (NCATS)
PLK1 PBD inh = blocks phosphopeptide binding to human PLK1 polo-box domain; Potency, µM, hits mostly inhibitors; AID 720504; 360,000 compounds, 2.8% hits; Plk1 PBD binding of FITC phosphopeptide, fluorescence polarization; also: series mostly up to about 57 µM; nearly all actives have a fitted effect of over 65% in size
Target sequence (P53350 whole entry, looked up, the tested form may be a part): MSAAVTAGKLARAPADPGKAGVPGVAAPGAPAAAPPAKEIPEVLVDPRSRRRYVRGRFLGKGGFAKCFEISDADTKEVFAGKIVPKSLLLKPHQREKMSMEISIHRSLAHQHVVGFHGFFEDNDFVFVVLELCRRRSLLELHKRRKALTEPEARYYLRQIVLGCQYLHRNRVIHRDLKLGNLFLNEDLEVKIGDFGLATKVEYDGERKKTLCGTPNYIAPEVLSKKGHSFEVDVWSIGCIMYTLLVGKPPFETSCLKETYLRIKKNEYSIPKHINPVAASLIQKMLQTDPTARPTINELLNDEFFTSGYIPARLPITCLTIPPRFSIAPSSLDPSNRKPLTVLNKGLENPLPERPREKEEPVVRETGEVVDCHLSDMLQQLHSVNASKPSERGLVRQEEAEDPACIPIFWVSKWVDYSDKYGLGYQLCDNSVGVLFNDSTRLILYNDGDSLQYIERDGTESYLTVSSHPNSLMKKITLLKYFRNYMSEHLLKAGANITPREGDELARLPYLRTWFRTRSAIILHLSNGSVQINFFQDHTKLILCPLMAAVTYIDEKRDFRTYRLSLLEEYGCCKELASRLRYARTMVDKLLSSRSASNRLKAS
PI5P4Ka inh = PI5P4K alpha (human) kinase inhibition; P48426; PI5P4Kalpha enzyme, ADP-Glo luminescence, 60 min; stronger effect = lower value; max response, %; 330,000 compounds, 1.2% hits; AID 652105; active = max response of -50% or lower; inconclusive = between -30% and -50%; inactive = -30% or higher; also: value at the top dose of about 77 µM
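Single end-point luminescence (ADP-Glo) quantified ADP from PI5P4Kalpha turnover; ATP 5 microM final, 1 h at RT, 0.1% CHAPS and 0.28 mM EGTA in HEPES pH 7.4.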
WRN helicase inh = WRN helicase (human) inhibition. WRN helicase unwinding, fluorescent forked duplex, kinetic. Potency, µM (titrated, usually from 114 µM), usual class: inhibitors. 360,000 compounds, 0.46% hits. AID 651768; also: nearly all actives have a fitted effect of over 55% in size
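Kinetic red-fluorescence monitoring (525/598 nm) tracks WRN helicase activity after 100 nM fluorophore-quencher forked duplex and 2 mM ATP are added to 20 nM enzyme pretreated 15 min at room temperature with compound.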
USP1-UAF1 inh = inhibitors of human USP1/UAF1 deubiquitinase | recombinant USP1/UAF1, Ub-Rhodamine cleavage fluorescence | Potency, µM (top dose mostly 57.1 µM), actives largely listed as inhibitors | 390,000 compounds, 0.23% hits | AID 743255; also: nearly all actives have a fitted effect of over 60% in size
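USP1/UAF1 complex at 1 nM was preincubated with compound for 15 min at room temperature, then Ub-Rho substrate (150nM final) was added. Fluorescence (480/540 nm) was read kinetically, 6 reads every 60 seconds.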
USP2a inh = USP2a (human) protease inhibition; USP2 core, Ub-CHOP2 coupled fluorogenic reporter, 485/531; Potency, µM (highest dose often 38.3 µM), hits mostly inhibitors; 330,000 compounds, 0.01% hits; AID 463254
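Deubiquitinase activity read as fluorescence (485/531 nm) after Ub-CHOP2 cleavage activates the enterokinase reporter on its substrate; USP2 core 10nM, Ub-CHOP2 and substrate 25nM each, 30min compound preincubation then 60min RT; data normalized to NEM, curves fitted.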
Numbers stand for hits; - = inactive; ? = inconclusive; . = not tested or not shown; [ ] = dose if it differs, or a comment. Rows were chosen to be rich in hits. Some 3.3% of all compounds tested hit in one or more screens of this group. Unless noted, calls follow the shape of the dose curve; as a rule, active = well fitted curve in the direction sought with a large enough effect; inconclusive = small, poorly fitted or top-dose-only effect, or another doubt; inactive = no such curve, though single readings can be large; an effect the other way counts as inactive or inconclusive.

SMILES	PLK1 PBD inh	PI5P4Ka inh	WRN helicase inh	USP1-UAF1 inh	USP2a inh
CC(=O)c1cccc(NC(=O)CSc2nnc3ccc(-c4ccc(Cl)cc4)nn23)c1	.	.	.	-	.
C#CCOCCOCCOCCNc1nc(N2CCN(C(=O)CCCCCCCCCCNC(=O)Cn3cc(CCCCCN)nn3)CC2)nc(N2CCN(C(=O)CCCCCCCCCCNC(=O)[C@H](CO)n3cc(CCCCCN)nn3)CC2)n1	-	-58	79µM	-	?
N#CCc1ccc(NC(=O)/C=C/c2ccc([N+](=O)[O-])o2)cc1	-	-59.4	?	-	?
CCC(C)NC(=O)c1ccc(CS(=O)(=O)c2ccc(OC)cc2)o1 (stereo not given)	-	-	-	-	-
Cc1ccc(C)c(NC(=O)CN2C(=O)COc3ccc(Cl)cc32)c1	.	.	.	-	.
C=CCC(C)(NCc1ccccc1)c1ccc(C)cc1 (stereo not given)	-	-	-	-	-
S=C1NC2(CCCCC2)NN1c1ccccc1	-	-	-	-	-
CCCCC(=O)NC(=S)Nc1c(C)cc(Br)cc1C	15µM	-	-	-	-
O=C(Nc1cccc(F)c1)c1ccc(-c2ccccc2)s1	.	.	.	-	.
COc1cc(C(=O)NCCc2ccc(F)cc2)c([N+](=O)[O-])cc1OC	13.4µM	-	-	-	-
Cc1ccc(S(=O)(=O)SC/C=C/CSS(=O)(=O)c2ccc(C)cc2)cc1	2.7µM	-85	?	-	.
Cc1cc(Cl)ccc1C(=O)C1CCCN(C(=O)c2cccc(N3CCCC3=O)c2)C1 (stereo not given)	23.8µM	-	-	-	-
O=S(=O)(c1ccc2c(c1)OCCO2)N1CCC(n2cnc3cc(F)ccc32)CC1	-	-	-	-	-
COc1cc(/C=C2\SC(=S)N(C(C(=O)O)c3ccccc3)C2=O)ccc1O (stereo not given)	-	-	50.1µM	?	-
Cc1cccc(OC(=O)CSc2nnc(-c3ccc4c(c3)OCO4)o2)c1C	.	.	.	-	.
Cc1cc(NS(=O)(=O)c2ccc(NC(=O)CSc3nc4sc(C(=O)O)c(C)c4c(=O)[nH]3)cc2)no1	26.7µM	-81.3	-	-	-
O=C(CCSc1nnc2ccccn12)Nc1ccc(F)cc1	-	.	-	-	-
Cc1ccccc1-n1c(Cn2c(=O)sc3ccccc32)nnc1SCC(=O)NCC1CCCO1 (stereo not given)	21µM	-	-	-	-
Cc1cc(O)c(CN(C)C)c2c1C(=O)/C(=C/c1ccco1)O2	-	-	-[11.6 µM]	?	-
O=C1/C(=C\c2cccc(O)c2O)SC(=S)N1Cc1ccccc1	3µM	-	-	-	-
COC(=O)Cn1c(=O)oc2ccc(C)cc21	27µM	-	-	-	-
COc1cc(C(=O)Oc2c(OC)cc(C(=S)N3CCOCC3)cc2OC)cc(OC)c1OC	-	-	-	-	-
OC1(CN2CCOCC2)C2CN3CCN(C2)CC1(c1ccccc1)C3 (stereo not given)	21µM	-	-	-	-
O=C(CCc1nnc(-c2ccc3c(c2)OCO3)o1)NCCc1ccccc1F	12µM	-	-	-	-
Cc1c(CC(=O)N2CCN(C(=O)C3COc4ccccc4O3)CC2)c(=O)oc2cc(O)c(Cl)cc12 (stereo not given)	-	-51	-	-	-
SMILES	PLK1 PBD inh	PI5P4Ka inh	WRN helicase inh	USP1-UAF1 inh	USP2a inh
c1ccc(-c2noc(CN3CCN(c4cnccn4)CC3)n2)cc1	13µM	-	-	-	-
CCC(=O)N1CCc2cc(S(=O)(=O)CCC(=O)Nc3cc(Cl)ccc3OC)ccc21	.	.	.	-	.
COc1cc(/C=C2\SC(=Nc3ccc(Cl)c(C(=O)O)c3)NC2=O)c(Br)c(Br)c1O	-	-106	?	18µM	-
COc1ccc(C(=O)CCS(=O)(=O)c2ccc(C)cc2)cc1	11µM	-	-	-	-
CCC(C)c1ccccc1O (stereo not given)	-	-	-	-	-
Cc1nnsc1S(=O)c1ccc(Cl)cc1 (stereo not given)	-	-	-	-	-
CCc1ccc([C@@H]2CC=C(C(=O)O)[C@H](c3ccc(Cl)cc3)N2S(=O)(=O)c2ccc(C)cc2)cc1	?	?	-	?	-
COc1ccc(CCNC(=O)c2ccc(Nc3nc4ccccc4n4nnnc34)cc2)cc1OC	.	.	.	-	.
Cc1[nH]c(C)c(S(=O)(=O)NCCc2ccc(S(N)(=O)=O)cc2)c1C(=O)N1CCCC1	27µM	-	-	-	-
Cc1ccc(N=C2NC(=O)/C(=C/C=C/c3ccco3)S2)cc1	?	-78	35µM	-	?
COCC(=O)OCC(=O)c1cc(C)n(-c2ccc(Br)cc2)c1C	16.8µM	?	-	-	-
CC1=C(C(=O)OCC(Cl)(Cl)Cl)N2C(=O)C(NC(=O)Cc3ccccc3)C2SC1 (stereo not given)	-	-	-	-	-
CSc1ccc(/C=C/C(=O)c2c(O)cc(C)oc2=O)cc1	-	-53.9	-	-	-
O=C(c1ccc2[nH]ccc2c1)N1CCCC(Nc2ccccc2)C1 (stereo not given)	?	-	-	-	-
CCOc1ccc(CNCc2c(C(=O)O)c(C)n(Cc3c(F)cccc3Cl)c2C)cc1OC	.	.	.	-	.
O=C(O)C1CSC(c2ccc3c(c2)OCO3)N1 (stereo not given)	11µM	?	-	-	-
CCOC(=O)C(=NC1CCS(=O)(=O)C1)NNc1ccccc1Cl (stereo not given)	26.7µM	-	-	-	-
Cc1cc(C)c(OCC(=O)N(Cc2ccc(N(C)C)cc2)CC2CCCO2)c(C)c1 (stereo not given)	.	.	.	-	.
CN(C(=O)c1cnc(N2CCOCC2)c2ccccc12)c1ccccc1F	.	.	.	-	.
COc1ccc(Cn2c(C(=O)O)c(CNCCc3ccccc3Cl)c3ccc(C)cc32)cc1	.	.	.	-	.
C=CS(=O)(=O)c1c2cc(OC)ccc2nc2ccc(OC)cc12	2.67µM	-	?	?	.
Cc1ccc(C(=O)Nc2sc(C)c(C)c2C(=O)c2ccccc2)cc1	2.99µM	-	-	-	-
Cc1ccc2c(CC(=O)Nc3cc(C(F)(F)F)ccc3Cl)coc2c1C	.	.	.	-	.
COc1ccc(-c2nc(C)c(CCNC(=O)c3ccco3)s2)cc1	.	.	.	-	.
Cc1ccccc1N=C1NC(=O)/C(=C/c2cccn2-c2cccc(C(=O)O)c2)S1	17µM	-87	?	-	-
SMILES	PLK1 PBD inh	PI5P4Ka inh	WRN helicase inh	USP1-UAF1 inh	USP2a inh
COc1ccc2nc(Nc3nc(C)c(C(C)=O)s3)sc2c1	-	?	-	-	-
O=C1NC(=Nc2ccccc2)S/C1=C\C=C\c1ccco1	?	-94	50µM	-	5.6µM
CC(C)c1ccc(Nc2c(-c3ccccn3)nc3ccccn23)cc1	.	.	.	-	.
Cc1ccc(C)c(NC(=O)CN2C(=O)C3(SCC(=O)N3c3ccc(C)c(C)c3)c3ccccc32)c1 (stereo not given)	.	.	.	-	.
Cc1ccccc1OCC(=O)Nc1ccccc1OCc1cc(=O)n2ccccc2n1	.	.	.	-	.
CCCNC(=O)CSc1nc2ccccc2nc1Cc1ccc(Cl)cc1	.	.	.	-	.
CCOC(=O)c1sc(NC(=O)C(C)C)c(C#N)c1C	3µM	-68	?	-	-
CCc1ccc(S(=O)(=O)c2nnn3c2nc(Nc2ccc(F)cc2)c2cc(Cl)ccc23)cc1	.	.	.	-	.
